Assay results from PubChem BioAssay (NCATS).
Values without a mark were called inactive. Records with an inconclusive call do not appear. Calls of active or inactive are those of the source. Calls follow the shape of the dose curve; as a rule, active = well fitted curve in the direction sought with a large enough effect; inconclusive = small, poorly fitted or top-dose-only effect, or another doubt; inactive = no such curve, though single readings can be large; an effect the other way counts as inactive or inconclusive.

System: not listed separately
Assay: Cell Viability - LYMP2-024 (AID 988);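 also: plate controls were DMSO only for no effect and 92 µM tetraoctylammonium bromide for full effect; nearly all actives have a fitted effect of over 60% in size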
Settings: LYMP2-024 lymphoblastoid cell viability; series mostly up to 92.2 µM; activity change, negative = cytotoxicity: at the top concentration
Method in brief: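 Steps: seed 2500 cells/well, 5 hr 37 C; add compound, 24 hr 37 C; add CellTiter-Glo, 30 min room temperature; read luminescence. AC50 derived by Hill modelling of concentration-dependent ATP loss.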

Compound	activity change, negative = cytotoxicity [%]	outcome
CC(C)NC(C)C	-5.91	
CCC(C)(C)c1ccc(O)cc1	-4.58	
CCCC(C)(COC(N)=O)COC(N)=O	-4.94	
O=P1(N(CCCl)CCCl)NCCCO1 (stereo not given)	-4.98	
COP(=S)(OC)Oc1ccc(SC)c(C)c1	-13.3	
CC(C)c1cccc(C(C)C)c1O	-8.15	
Clc1ccc(C(c2ccc(Cl)cc2)C(Cl)(Cl)Cl)cc1	-8.09	
C[C@]1(O)CC[C@H]2[C@@H]3CCC4=CC(=O)CC[C@]4(C)[C@@]3(F)[C@@H](O)C[C@@]21C	-3.08	
COc1cc(OC)c(OC)cc1C=O	0.404	
Nc1ccccc1	-0.276	
C[C@]12CCC(=O)C=C1CC[C@@H]1[C@@H]2CC[C@@]2(C)[C@H]1CC[C@]2(C)O	-8.65	
Oc1ccc(Cl)cc1	-10.3	
C[C@]12CCC(=O)C=C1CC[C@@H]1[C@@H]2CC[C@]2(C)C(=O)CC[C@@H]12		inactive
NCCc1ccc(O)cc1	-12	
CCOC(=O)CC(SP(=S)(OC)OC)C(=O)OCC (stereo not given)	-6.58	
Nc1ccccc1C(=O)O	-8.92	

System: not listed separately
Assay: Cell Viability - LYMP2-026 (AID 989);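 also: cells exposed to compound for 24 h at 37 °C; % is scaled to controls: 0 for no effect and ±100 for the full control effect; nearly all actives have a fitted effect of over 50% in size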
Settings: LYMP2-026 lymphoblastoid cell viability, qHTS; series mostly up to 92.2 µM; activity change, negative = cytotoxic: at the top concentration
Method in brief: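 Luminescent ATP signal (CellTiter-Glo, 30 min room temperature) measures viable lymphoblastoid cells after 24 hr compound treatment at 37 C. Decreased ATP reflects acute toxicity; AC50 values come from Hill-equation modeling.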

Compound	activity change, negative = cytotoxic [%]	outcome
CC(C)NC(C)C	6.1	
CCC(C)(C)c1ccc(O)cc1	0.619	
CCCC(C)(COC(N)=O)COC(N)=O	4.32	
O=P1(N(CCCl)CCCl)NCCCO1 (stereo not given)	10.5	
COP(=S)(OC)Oc1ccc(SC)c(C)c1	14.5	
COC(=O)C(c1ccccc1)C1CCCCN1 (stereo not given)	-24.4	
CC(C)c1cccc(C(C)C)c1O	-2.93	
Clc1ccc(C(c2ccc(Cl)cc2)C(Cl)(Cl)Cl)cc1	1.26	
C[C@]1(O)CC[C@H]2[C@@H]3CCC4=CC(=O)CC[C@]4(C)[C@@]3(F)[C@@H](O)C[C@@]21C	3.4	
COc1cc(OC)c(OC)cc1C=O	3.21	
Nc1ccccc1	2.17	
C[C@]12CCC(=O)C=C1CC[C@@H]1[C@@H]2CC[C@@]2(C)[C@H]1CC[C@]2(C)O	-13.3	
CN1C[C@H](C(=O)N[C@]2(C)O[C@@]3(O)[C@@H]4CCCN4C(=O)[C@H](Cc4ccccc4)N3C2=O)C=C2c3cccc4[nH]cc(c34)C[C@H]21	-13.1	
Oc1ccc(Cl)cc1	9.04	
C[C@]12CCC(=O)C=C1CC[C@@H]1[C@@H]2CC[C@]2(C)C(=O)CC[C@@H]12		inactive
NCCc1ccc(O)cc1	-15.6	
CCOC(=O)CC(SP(=S)(OC)OC)C(=O)OCC (stereo not given)	-1.47	
Nc1ccccc1C(=O)O	3.18	

Biological target: Alpha-galactosidase A (Homo sapiens) (UniProt P06280)
Assay: Counterscreen for Glucocerebrosidase Inhibitors: qHTS Assay for Human alpha-Galactosidase at pH 4.5 (AID 992); also: 0% is about no effect
Settings: purified enzyme, fluorogenic substrate; series mostly up to 76.9 µM; activity change, negative = inhibition: at the top concentration
Method in brief: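 Quantitative HTS: compounds tested from 0.7 nM up to 77 uM against 2 nM enzyme with 80 uM 4-MU alpha-D-galactopyranoside. The 20 min room-temperature reaction is stopped with 1M NaOH/1M glycine, pH 10.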

Alpha-galactosidase A (Homo sapiens), sequence (P06280 whole entry, looked up): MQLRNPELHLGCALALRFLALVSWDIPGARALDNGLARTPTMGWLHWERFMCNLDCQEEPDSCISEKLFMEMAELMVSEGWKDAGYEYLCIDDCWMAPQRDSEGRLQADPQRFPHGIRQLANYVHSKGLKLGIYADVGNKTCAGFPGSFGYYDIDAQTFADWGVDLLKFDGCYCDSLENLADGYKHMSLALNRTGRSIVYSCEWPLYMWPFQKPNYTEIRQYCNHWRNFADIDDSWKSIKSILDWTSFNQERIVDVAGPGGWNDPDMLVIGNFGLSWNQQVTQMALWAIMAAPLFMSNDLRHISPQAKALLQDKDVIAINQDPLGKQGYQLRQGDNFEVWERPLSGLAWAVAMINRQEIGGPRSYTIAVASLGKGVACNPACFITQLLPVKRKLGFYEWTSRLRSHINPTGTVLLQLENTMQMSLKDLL

Compound	activity change, negative = inhibition [%]
O=c1[nH]oc2c1CCNC2	0.427
O=P1(N(CCCl)CCCl)NCCCO1 (stereo not given)	-1.15
CC(C)c1cccc(C(C)C)c1O	-0.135
O=C(CCCN1CCC2(CC1)C(=O)NCN2c1ccccc1)c1ccc(F)cc1	-2.06
O=C(O)CCCc1ccc(N(CCCl)CCCl)cc1	0.313
CCCCC/C=C\C/C=C\C/C=C\C/C=C\CCCC(=O)NCC(=O)O	-10.5
C[C@]12CCC(=O)C=C1CC[C@@H]1[C@@H]2CC[C@]2(C)C(=O)CC[C@@H]12	-1.11
NCCc1ccc(O)cc1	-0.484

System: not listed separately
Assay: Cell Viability - LYMP1-002 - Assay at 24 hr (AID 993); also: potency is read from the fitted curve at half-maximal effect; as to activity change, negative = cytotoxicity: % is scaled to controls: 0 for no effect and ±100 for the full control effect
Settings: LYMP1-002 lymphoblastoid cells viability; series mostly up to 92.2 µM; activity change, negative = cytotoxicity: at the top concentration
Method in brief: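 Cells plated 2500/well, 5 hr 37 C; compounds added, 24 hr 37 C; CellTiter-Glo added, 30 min RT; luminescence read. Tetraoctylammonium bromide positive control. Hill-equation AC50.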

Compound	activity change, negative = cytotoxicity [%]	Potency
CC(C)NC(C)C	2.14	
CCC(C)(C)c1ccc(O)cc1	-0.524	
CCCC(C)(COC(N)=O)COC(N)=O	-0.439	
O=P1(N(CCCl)CCCl)NCCCO1 (stereo not given)	-3.45	
COP(=S)(OC)Oc1ccc(SC)c(C)c1	-0.309	
COC(=O)C(c1ccccc1)C1CCCCN1 (stereo not given)	2.45	
CC(C)c1cccc(C(C)C)c1O	-4.34	
Clc1ccc(C(c2ccc(Cl)cc2)C(Cl)(Cl)Cl)cc1		50.1 µM (active)
C[C@]1(O)CC[C@H]2[C@@H]3CCC4=CC(=O)CC[C@]4(C)[C@@]3(F)[C@@H](O)C[C@@]21C	1.59	
COc1cc(OC)c(OC)cc1C=O	0.496	
Nc1ccccc1	6.82	
C[C@]12CCC(=O)C=C1CC[C@@H]1[C@@H]2CC[C@@]2(C)[C@H]1CC[C@]2(C)O	-12.7	
CN1C[C@H](C(=O)N[C@]2(C)O[C@@]3(O)[C@@H]4CCCN4C(=O)[C@H](Cc4ccccc4)N3C2=O)C=C2c3cccc4[nH]cc(c34)C[C@H]21	-21.3	
Oc1ccc(Cl)cc1	3.37	
O=C(O)CCCc1ccc(N(CCCl)CCCl)cc1	-20.3	
C[C@]12CCC(=O)C=C1CC[C@@H]1[C@@H]2CC[C@]2(C)C(=O)CC[C@@H]12		inactive
NCCc1ccc(O)cc1	3.88	
CCOC(=O)CC(SP(=S)(OC)OC)C(=O)OCC (stereo not given)	6.34	
Nc1ccccc1C(=O)O	6.1	

System: not listed separately
Assay: Cell Viability - LYMP1-002 - Assay at 40 hr (AID 994); also: nearly all actives have a fitted effect of over 60% in size; also: potency is read from the fitted curve at half-maximal effect;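 as to viability change, negative = cytotoxic: 0% = DMSO only and full inhibition = 92 µM tetraoctylammonium bromide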
Settings: LYMP1-002 lymphoblastoid cell viability; series mostly up to 92.2 µM; viability change, negative = cytotoxic: at the top concentration
Method in brief: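 Luminescent ATP signal served as the viability readout, with decreases taken as toxicity. Cells were treated with compounds across a concentration range for 40 hours at 37 C, and AC50 values came from standard Hill modeling.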

Compound	viability change, negative = cytotoxic [%]	Potency
CC(C)NC(C)C	0.441	
CCC(C)(C)c1ccc(O)cc1	-6.15	
CCCC(C)(COC(N)=O)COC(N)=O	3.5	
O=P1(N(CCCl)CCCl)NCCCO1 (stereo not given)	-5.4	
COP(=S)(OC)Oc1ccc(SC)c(C)c1	-6.2	
COC(=O)C(c1ccccc1)C1CCCCN1 (stereo not given)	-4.52	
CC(C)c1cccc(C(C)C)c1O	-5.44	
Clc1ccc(C(c2ccc(Cl)cc2)C(Cl)(Cl)Cl)cc1	-8.23	
C[C@]1(O)CC[C@H]2[C@@H]3CCC4=CC(=O)CC[C@]4(C)[C@@]3(F)[C@@H](O)C[C@@]21C	-8	
COc1cc(OC)c(OC)cc1C=O	-6.17	
Nc1ccccc1	-1.32	
C[C@]12CCC(=O)C=C1CC[C@@H]1[C@@H]2CC[C@@]2(C)[C@H]1CC[C@]2(C)O	-22.9	
CN1C[C@H](C(=O)N[C@]2(C)O[C@@]3(O)[C@@H]4CCCN4C(=O)[C@H](Cc4ccccc4)N3C2=O)C=C2c3cccc4[nH]cc(c34)C[C@H]21	-27.3	
Oc1ccc(Cl)cc1	-4.14	
O=C(O)CCCc1ccc(N(CCCl)CCCl)cc1		25.1 µM (active)
C[C@]12CCC(=O)C=C1CC[C@@H]1[C@@H]2CC[C@]2(C)C(=O)CC[C@@H]12		inactive
NCCc1ccc(O)cc1	-4.64	
CCOC(=O)CC(SP(=S)(OC)OC)C(=O)OCC (stereo not given)	-8.75	
Nc1ccccc1C(=O)O	-6.78	
